Results as given in PubChem BioAssay AID1159580 (chemical genetic matrix, 2015).
Several values for one entry are separate records, joined by “and”; a condition that tells them apart may be missing. Identical values can stand only once. In all, about 5,500 compounds went through this assay and about 2,000 (36%) were called active. Inconclusive results (about 18%) are left out. Rule as the data show it: active = normalized growth mostly below about 0.91 (no sharp cut-off); inconclusive = no clear call, values can overlap the other calls; inactive = mostly above about 0.92. This is one part of the list.

Assay: chemical genetic growth profiling, strain panel (AID 1159580);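 also: tested at 20 µM; growth read once vehicle control cultures reached saturation at 30 °C; 1 = growth at the plate median or of vehicle wells; lower values mean less growth of the strain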
Conditions: S. cerevisiae deletion strains, growth OD

Measured: normalized growth

CC(C)N(CCC(C(N)=O)(c1ccccc1)c1ccccn1)C(C)C (stereo not drawn)
active: locus YKL160W, strain elf1, hits give low values 0.139 | locus YKR026C, strain gcn3, hits give low values 0.441 | locus YKR091W, strain srl3, hits give low values 0.559 | locus YLL001W, strain dnm1, hits give low values 0.0623 | locus YLL026W, hits give low values 0.0653 | locus YLL041C, strain sdh2, hits give low values 0.411 | locus YLR027C, strain aat2, hits give low values 0.0601 | locus YLR221C, strain rsa3, hits give low values 0.0673 | locus YLR258W, strain gsy2, hits give low values 0.0927 | locus YLR262C, strain YPT6 (second series), hits give low values 0.0974 | locus YLR320W, strain mms22, hits give low values 0.104 | locus YLR342W, strain FKS1, hits give low values 0.0913 | locus YLR357W, strain rsc2, hits give low values 0.133 | locus YLR370C, strain arc18, hits give low values 0.0613 | locus YLR384C, strain iki3, hits give low values 0.0647 | locus YML120C, strain ndi1, hits give low values 0.0595 | locus YMR058W, strain fet3, hits give low values 0.0623 | locus YMR125W, strain sto1, hits give low values 0.309 | locus YMR129W, hits give low values 0.0614 | locus YMR205C, strain PFK2, hits give low values 0.193 | locus YMR231W, strain pep5, hits give low values 0.095 | locus YNL071W, strain lat1, hits give low values 0.0658 | locus YNL209W, strain ssb2, hits give low values 0.0612 | locus YNL248C, strain rpa49, hits give low values 0.0783 | locus YNL322C, strain KRE1 (second series), hits give low values 0.0713 | locus YNR049C, strain mso1, hits give low values 0.0601 | locus YOR001W, strain rrp6, hits give low values 0.0692 | locus YOR070C, strain gyp1, hits give low values 0.0654 | locus YOR080W, strain dia2, hits give low values 0.0699 | locus YOR083W, strain WHI5, hits give low values 0.227 | locus YOR106W, strain vam3, hits give low values 0.0676 | locus YOR265W, strain rbl2, hits give low values 0.0664 | locus YOR270C, strain vph1, hits give low values 0.0928 | locus YOR290C, strain snf2, hits give low values 0.0671 | locus YPL051W, strain arl3, hits give low values 0.0788 | locus YPL078C, strain atp4, hits give low values 0.0695 | locus YPL106C, strain sse1, hits give low values 0.117 | locus YPL240C, strain hsp82, hits give low values 0.278
inactive: locus YJR066W, strain TOR1, hits give low values 0.994 | locus YJR075W, strain HOC1, hits give low values 1.02 | locus YKL009W, strain mrt4, hits give low values 0.97 | locus YKL068W, hits give low values 0.98 | locus YKL085W, strain MDH1 (second series), hits give low values 0.988 | locus YKL085W, strain MDH1, hits give low values 0.988 | locus YKR001C, strain vps1, hits give low values 0.988 | locus YLR039C, strain RIC1, hits give low values 0.972 | locus YLR058C, strain SHM2, hits give low values 0.979 | locus YLR102C, strain apc9, hits give low values 0.987 | locus YLR113W, strain HOG1, hits give low values 1.06 | locus YLR262C, strain YPT6, hits give low values 0.963 | locus YLR268W, strain sec22, hits give low values 0.999 | locus YLR330W, strain CHS5, hits give low values 0.989 | locus YLR342W, strain FKS1 (second series), hits give low values 1.02 | locus YLR371W, strain rom2, hits give low values 0.997 | locus YLR418C, strain cdc73, hits give low values 0.967 | locus YML016C, strain PPZ1, hits give low values 0.997 | locus YML032C, strain rad52, hits give low values 1.01 | locus YML124C, strain tub3, hits give low values 0.994 | locus YMR078C, strain ctf18, hits give low values 0.978 | locus YMR223W, strain ubp8, hits give low values 0.978 | locus YMR263W, strain SAP30, hits give low values 0.991 | locus YMR307W, strain GAS1, hits give low values 1.01 and 0.995 and 1.02 | locus YNL067W, strain RPL9B, hits give low values 0.973 | locus YNL128W, strain TEP1, hits give low values 1.02 and 0.999 | locus YNL153C, strain GIM3, hits give low values 0.983 and 1.03 | locus YNL175C, strain NOP13, hits give low values 0.978 and 1.02 | locus YNL183C, strain NPR1, hits give low values 1 | locus YNL197C, strain WHI3, hits give low values 1.01 and 0.977 | locus YNL224C, strain SQS1, hits give low values 0.978 and 1.01 | locus YNL233W, strain BNI4, hits give low values 0.972 | locus YNL250W, strain rad50, hits give low values 1.01 | locus YNL271C, strain bni1, hits give low values 0.996 | locus YNL298W, strain CLA4, hits give low values 0.997 | locus YNL307C, strain MCK1, hits give low values 0.999 | locus YNL322C, strain KRE1, hits give low values 0.977 and 1.02 | locus YNR052C, strain pop2, hits give low values 0.997 | locus YOL012C, strain htz1 0.863 | locus YOL147C, strain pex11, hits give low values 0.984 | locus YOR061W, strain CKA2, hits give low values 0.998 | locus YOR069W, strain VPS5, hits give low values 0.996 | locus YOR083W, strain WHI5 (second series), hits give low values 1 and 0.957 | locus YOR136W, strain idh2, hits give low values 1.01 | locus YOR144C, strain elg1, hits give low values 0.996 | locus YOR184W, strain ser1, hits give low values 0.995 | locus YOR231W, strain MKK1, hits give low values 1.02 | locus YOR316C, strain cot1, hits give low values 1 | locus YPL241C, strain CIN2, hits give low values 0.995 and 1.01 | locus YPL256C, strain CLN2, hits give low values 0.991 | locus YPR119W, strain clb2, hits give low values 0.997 | locus YPR141C, strain kar3, hits give low values 0.962 | locus YPR163C, strain tif3, hits give low values 0.989 | locus YPR167C, strain met16, hits give low values 1.01 | strain wtn01, hits give low values 0.996
